The full ranking holds about 18,000 sequences; the median of “log2 normalized intensity” is about 0.39, and the highest 2% start at about 6.6. The sample holds the highest values, similar sequences and a random draw of the others, so the mix is not that of the screen.

In this test the target is T1, HNF4alpha2 (COS-7 nuclear extract) (Homo sapiens, UniProt P41235 1-474).
T1 sequence: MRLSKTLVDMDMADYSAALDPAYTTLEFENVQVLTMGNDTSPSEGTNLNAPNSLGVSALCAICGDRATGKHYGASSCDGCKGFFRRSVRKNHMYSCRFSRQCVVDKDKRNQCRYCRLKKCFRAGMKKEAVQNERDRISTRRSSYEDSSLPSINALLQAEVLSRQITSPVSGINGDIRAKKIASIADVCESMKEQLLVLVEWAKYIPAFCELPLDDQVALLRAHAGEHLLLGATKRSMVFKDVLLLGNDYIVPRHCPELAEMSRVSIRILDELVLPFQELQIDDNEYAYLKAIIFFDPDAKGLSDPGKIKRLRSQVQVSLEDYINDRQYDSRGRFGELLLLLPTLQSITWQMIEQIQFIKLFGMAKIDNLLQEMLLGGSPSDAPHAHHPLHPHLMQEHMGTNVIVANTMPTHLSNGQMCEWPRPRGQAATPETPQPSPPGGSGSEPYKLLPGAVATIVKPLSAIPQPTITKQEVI
Put plainly: protein-binding microarray; COS-7 nuclear extract on double-stranded Agilent 4x180k PBM; binding buffer, salt, pH and temperature not given in the material; high values mean tight binding. Particulars: chain copies: 2; label: 3' end of strand 1 on the slide; dsDNA, one strand shown. The method in brief:
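Nuclear extracts of COS-7 cells transiently transfected with a human HNF4α isoform were applied to a custom Agilent SurePrint G3 4x180k array bearing ~44,000 double-stranded ~60-nt test sequences, each in quadruplicate. The bound protein was imaged on an Agilent G2565CA scanner at 2-µm resolution. Binding signal is the normalized, background-corrected gProcessedSignal from Agilent software.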
Take “GTCTCTCAGGCACAGCTCGACCTTTGACCTGCCTAGGGAGATTAGAGTATCGGTCGA”: the binding signal was 10.1 log2 normalized intensity.
The result for “AACTTTGTTTGAGTTCCAAAGTCCATGTTCGCCTAGGGAGATTAGAGTATCGGTCGA” reads 6.61 log2 normalized intensity; that for “ATCTTTGACCTGGAGCATGACCCTTTGCAGGCCTAGGGAGATTAGAGTATCGGTCGA”, 2.68 log2 normalized intensity.
For “AAAGACTTGCTCATTGATGAGTGACCTTTGGCCTAGGGAGATTAGAGTATCGGTCGA”, the binding signal was determined as 6.15 log2 normalized intensity.
Consider “TGACAAGCAAACACAAACTATGACCTTTGAGCCTAGGGAGATTAGAGTATCGGTCGA”, for which the binding signal turned out to be 8.49 log2 normalized intensity.
Take “CAATCCCATGACCTTTGTACTAATGATTTGGCCTAGGGAGATTAGAGTATCGGTCGA”: the binding signal was determined as 5.84 log2 normalized intensity.
With “TTAGATCAGAGGTCTAATTCCCAAGGGTATGCCTAGGGAGATTAGAGTATCGGTCGA”, the binding signal is -0.435 log2 normalized intensity.
Consider “GGGTTTGTTTTTTGCCCTTTGTACCCACACGCCTAGGGAGATTAGAGTATCGGTCGA”, for which the binding signal worked out at 7.67 log2 normalized intensity.
For “TGGACTTTGGTCCTGGTCAGACTTGCCACGGCCTAGGGAGATTAGAGTATCGGTCGA” the value was 4.5 log2 normalized intensity.
Consider “ATGGACTTTGAAGGAGATTCCTGTGTCAGCGCCTAGGGAGATTAGAGTATCGGTCGA”, for which the binding signal was 0.984 log2 normalized intensity.
For “ACGTCAGAACTGTCCTTTAACCTCCCTGCAGCCTAGGGAGATTAGAGTATCGGTCGA”, the binding signal is 1.99 log2 normalized intensity.
Regarding “AAGAGACTTTGCCCTTTTTTTCTCTCCCCTGCCTAGGGAGATTAGAGTATCGGTCGA”, the binding signal turned out to be 3.42 log2 normalized intensity.
With “GGGAAACACAGACTCCAAAGAATGGAAGGCGCCTAGGGAGATTAGAGTATCGGTCGA”, the binding signal was -0.871 log2 normalized intensity.
With “GACATCTGGAAATGTTTGTAGGGACTTTGAGCCTAGGGAGATTAGAGTATCGGTCGA”, the binding signal was found to be 4.28 log2 normalized intensity.
Consider “TCCCCACTTATTACCGGTGTGACTTTGGTTGCCTAGGGAGATTAGAGTATCGGTCGA”, for which the binding signal came to 2.1 log2 normalized intensity.
The result for “CATGGACTTTGAACCAAGATATGCTAACATGCCTAGGGAGATTAGAGTATCGGTCGA” reads 4.81 log2 normalized intensity.
Consider “GCTAGGTGGCGGGCTGGCTCAGGACAGGTGGCCTAGGGAGATTAGAGTATCGGTCGA”, for which the binding signal is 0.0816 log2 normalized intensity.
For “TTCCCTTGTTTACCTTGGTGTTTCTTTGATGCCTAGGGAGATTAGAGTATCGGTCGA” the value was 1.68 log2 normalized intensity.
As to “GTGGTCCTAAAATTGACCTTTGATCACTCAGCCTAGGGAGATTAGAGTATCGGTCGA”, the binding signal is 9.68 log2 normalized intensity.
For the sequence “CTCTTCAGAATGGCCTGCCCATCCCCCCAAGCCTAGGGAGATTAGAGTATCGGTCGA”, the binding signal amounted to 5.18 log2 normalized intensity.
For “GAAGATCGCAGACTTTGGACTCTGCAAGGAGCCTAGGGAGATTAGAGTATCGGTCGA” the value was 5.8 log2 normalized intensity.
For “TAGATAAGAGCTGAGGAAGTGCTGACCTTTGCCTAGGGAGATTAGAGTATCGGTCGA”, the binding signal was determined as 5.77 log2 normalized intensity.
On to “CACATTGCAGTATGCCCCCCCACCCCACACGCCTAGGGAGATTAGAGTATCGGTCGA”, for which the binding signal amounted to 6.96 log2 normalized intensity.
The result for “CTCATTCCTATTCGGTGCTGACCTTTGTTCGCCTAGGGAGATTAGAGTATCGGTCGA” reads 7.77 log2 normalized intensity; that for “AGGGAGGGGAGAGGGGGTTAAAGGTTATTTGCCTAGGGAGATTAGAGTATCGGTCGA”, 4.97 log2 normalized intensity.
The result for “ACCGGCAGAGAGAAGCCACTGCGACCTTTGGCCTAGGGAGATTAGAGTATCGGTCGA” reads 4.92 log2 normalized intensity; that for “TTCCAGGGATGTTTGGCAGCTGAGGATTGTGCCTAGGGAGATTAGAGTATCGGTCGA”, 1.61 log2 normalized intensity; that for “CTTTGGACTTGAATTATCCTTATGGTCTCTGCCTAGGGAGATTAGAGTATCGGTCGA”, 0.855 log2 normalized intensity.
For “TGAACTTTGAACACCTCTTCTTTCTTCTCTGCCTAGGGAGATTAGAGTATCGGTCGA”, the binding signal was 3.92 log2 normalized intensity.
Regarding “CCATCCTACAGGGTATGAATTTAACCTTTGGCCTAGGGAGATTAGAGTATCGGTCGA”, the binding signal came to 4.2 log2 normalized intensity.
As to “ACTGATCTCTGGCTTGATCCCTGAACTTTGGCCTAGGGAGATTAGAGTATCGGTCGA”, the binding signal came out at 3.32 log2 normalized intensity.
Consider “TATGGATAGGCACATATTGGATCTCTGGTAGCCTAGGGAGATTAGAGTATCGGTCGA”, for which the binding signal is 0.865 log2 normalized intensity.
Regarding “TCTTCAGGCTGGGGCCCCATCGACCTTTGCGCCTAGGGAGATTAGAGTATCGGTCGA”, the binding signal was determined as 6.79 log2 normalized intensity.
For “TTTTAAAATAGATAAGTCCCTAAGAGGAATGCCTAGGGAGATTAGAGTATCGGTCGA” the value was -0.74 log2 normalized intensity; for “TTCAATTTTTTTGTTGTTATCCATTTAAAAGCCTAGGGAGATTAGAGTATCGGTCGA”, 1.04 log2 normalized intensity.
Consider “CCTGACCCCCAGTGGAATGTGCCCTTTGACGCCTAGGGAGATTAGAGTATCGGTCGA”, for which the binding signal is 4.95 log2 normalized intensity.
Take “CCTTTACCCTGACCTGTCAAGCAATGATCTGCCTAGGGAGATTAGAGTATCGGTCGA”: the binding signal worked out at 1.25 log2 normalized intensity.
In the case of “ACAGCACTGACCTTTGAGAGTCAACACTGAGCCTAGGGAGATTAGAGTATCGGTCGA”, the binding signal is 2.58 log2 normalized intensity.
For “GATATTTAACCTTTGATCTGTAAGCTCTCTGCCTAGGGAGATTAGAGTATCGGTCGA” the value was 4.61 log2 normalized intensity.
For “CCCATCCAAAGGTCAGCAATCTCAAAGACTGCCTAGGGAGATTAGAGTATCGGTCGA” the value was 2.36 log2 normalized intensity; for “TAGAAGCAGTGGGACAAAGGTCACAGGAAAGCCTAGGGAGATTAGAGTATCGGTCGA”, 4.42 log2 normalized intensity; for “AGGGAATTTCTAGGTTTGATCTTTGCCCTAGCCTAGGGAGATTAGAGTATCGGTCGA”, 6.85 log2 normalized intensity.
Consider “TACCAAGGCTCAGAGGTCAAGTCACTGCTCGCCTAGGGAGATTAGAGTATCGGTCGA”, for which the binding signal was 2.57 log2 normalized intensity.

The values are drawn from publication PMC10726135, “HNF4α isoforms regulate the circadian balance between carbohydrate and lipid metabolism in the liver”.
